Test [1] can be described thus: antimalarial activity against Dd2 strain (AID 2302;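 active = growth inhibition above 50% at the single 2 µM test dose, taken to imply half-maximal potency below 2 µM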;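 note: 0% = DMSO untreated growth and 100% = chloroquine plus artemisinin killed control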). As to conditions: P. falciparum Dd2 in RBCs, LDH growth readout, 72 h; at 2 µM; hits give high values.
Test [2] can be described thus: HepG2 cytotoxicity, primary screen, cytotoxicity control for P. falciparum antimalarial project, cell-based, ATP luminescence (AID 2303;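 active = inhibition above 50%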;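 note: 0% = DMSO wells and 100% = digitonin-killed cells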). As to conditions: HepG2 viability, 24-48 h, at 10 µM, hits give high values.
Test [3] has as its target L-lactate dehydrogenase (Plasmodium falciparum (isolate CDC / Honduras)) (UniProt Q27743). In words: PfLDH activity inhibition – cell lysate, 3D7 strain, counter-screen for P. falciparum growth inhibition project (AID 2304).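 Note: 0% = vehicle and 100% = reference inhibitor.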 As to conditions: P. falciparum 3D7 crude extract, LDH APAD/NBT absorbance; at 2 µM; hits give high values. In general terms: Counterscreens check selectivity or assay interference.

A short description of test [4]: inhibition of 3D7 malaria parasite growth – strain 3D7 (AID 2306).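 Note: 0% = DMSO wells and 100% = chloroquine plus artemisinin control wells.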 To be noted: P. falciparum 3D7 erythrocytic growth, LDH absorbance, 72 h; at 2 µM; hits give high values.
In test [5] the target is Calcium-dependent protein kinase 1 (Plasmodium falciparum (isolate 3D7)) (UniProt P62344). In words: PfCDPK1 kinase inhibitors, biochemical, TCAMS library (AID 1159585; cut-off not given, nearly all actives have IC50 up to about 0.98 µM;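 note: inhibitors leave more ATP so luminescence rises with inhibition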). To be noted: recombinant PfCDPK1, Kinase-Glo ATP depletion luminescence. (In general: In Kinase-Glo more light means more ATP remaining.)
Calcium-dependent protein kinase 1 (Plasmodium falciparum (isolate 3D7)), sequence (P62344 whole entry, looked up): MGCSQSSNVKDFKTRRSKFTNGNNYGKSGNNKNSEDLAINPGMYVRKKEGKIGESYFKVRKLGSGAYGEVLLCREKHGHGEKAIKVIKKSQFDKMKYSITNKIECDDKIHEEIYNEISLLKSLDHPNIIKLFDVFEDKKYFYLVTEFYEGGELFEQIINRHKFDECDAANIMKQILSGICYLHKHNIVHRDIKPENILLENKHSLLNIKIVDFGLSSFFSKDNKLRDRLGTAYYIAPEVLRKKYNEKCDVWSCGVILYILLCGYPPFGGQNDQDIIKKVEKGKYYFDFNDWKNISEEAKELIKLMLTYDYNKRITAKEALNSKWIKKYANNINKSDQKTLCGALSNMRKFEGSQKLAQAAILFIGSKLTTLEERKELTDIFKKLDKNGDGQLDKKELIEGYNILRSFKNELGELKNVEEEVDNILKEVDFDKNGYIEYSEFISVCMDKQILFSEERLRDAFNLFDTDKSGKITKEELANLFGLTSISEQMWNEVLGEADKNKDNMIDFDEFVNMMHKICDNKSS
Test [6] has as its target Plasmodium falciparum protein kinase 6 (PK6, PF3D7_1337100) (UniProt Q8IDW1). Description: PfPK6 kinase inhibitors, biochemical, TCAMS library (AID 1159586). To be noted: recombinant PfPK6, Kinase-Glo ATP depletion luminescence.
The target in test [7] is Protein kinase 7 (PK7), Plasmodium falciparum 3D7 (PF3D7_0213400) (UniProt Q7YTF7). In words: inhibition of Plasmodium PK7 catalytic activity – biochemical, TCAMS antimalarial set, Kinase-Glo luminescence (AID 1159587). To be noted: recombinant PfPK7, Kinase-Glo ATP depletion luminescence.
Protein kinase 7 (PK7), Plasmodium falciparum 3D7 (PF3D7_0213400), sequence (Q7YTF7 1-343): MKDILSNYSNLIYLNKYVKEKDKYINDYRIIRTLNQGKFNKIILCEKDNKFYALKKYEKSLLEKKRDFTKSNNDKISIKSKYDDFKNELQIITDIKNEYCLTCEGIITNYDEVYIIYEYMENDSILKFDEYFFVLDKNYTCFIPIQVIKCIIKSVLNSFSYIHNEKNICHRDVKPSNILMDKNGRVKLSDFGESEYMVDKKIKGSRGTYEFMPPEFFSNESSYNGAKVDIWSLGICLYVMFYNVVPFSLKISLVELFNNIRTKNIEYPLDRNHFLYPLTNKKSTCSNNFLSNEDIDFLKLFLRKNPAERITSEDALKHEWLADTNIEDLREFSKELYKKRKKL
In test [8] the target is Calcium-dependent protein kinase 4 (Plasmodium falciparum (isolate 3D7)) (UniProt Q8IBS5). Description: PfCDPK4 kinase inhibitors, biochemical, TCAMS library (AID 1159588; cut-off not given, nearly all actives have IC50 up to about 0.91 µM). To be noted: recombinant PfCDPK4, Kinase-Glo ATP depletion luminescence.
Calcium-dependent protein kinase 4 (Plasmodium falciparum (isolate 3D7)), sequence (Q8IBS5 whole entry, looked up): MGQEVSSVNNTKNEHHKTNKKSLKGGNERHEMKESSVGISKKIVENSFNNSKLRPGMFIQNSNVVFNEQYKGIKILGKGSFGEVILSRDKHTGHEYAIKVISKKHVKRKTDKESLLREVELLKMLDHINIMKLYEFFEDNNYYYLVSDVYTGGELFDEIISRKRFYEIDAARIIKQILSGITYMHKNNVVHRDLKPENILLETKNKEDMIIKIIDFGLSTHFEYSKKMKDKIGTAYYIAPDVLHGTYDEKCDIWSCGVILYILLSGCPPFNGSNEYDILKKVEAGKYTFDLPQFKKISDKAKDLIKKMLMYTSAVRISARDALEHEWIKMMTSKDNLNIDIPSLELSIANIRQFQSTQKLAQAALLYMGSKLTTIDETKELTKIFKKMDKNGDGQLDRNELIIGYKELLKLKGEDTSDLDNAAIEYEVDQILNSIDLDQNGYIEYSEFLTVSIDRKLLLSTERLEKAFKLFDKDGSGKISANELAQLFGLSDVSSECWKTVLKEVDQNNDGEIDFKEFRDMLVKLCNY

SMILES strings stand for the structures. Values without a mark were called inactive. For some of these results: Potency and affinity values are given separately. The source made the active and inactive calls. Unless noted, the rule behind the calls is not given here.

What is called inhibition is the drop in the measured response relative to a control, in per cent.

Plasmodium falciparum protein kinase 6 (PK6, PF3D7_1337100), sequence (Q8IDW1 1-305): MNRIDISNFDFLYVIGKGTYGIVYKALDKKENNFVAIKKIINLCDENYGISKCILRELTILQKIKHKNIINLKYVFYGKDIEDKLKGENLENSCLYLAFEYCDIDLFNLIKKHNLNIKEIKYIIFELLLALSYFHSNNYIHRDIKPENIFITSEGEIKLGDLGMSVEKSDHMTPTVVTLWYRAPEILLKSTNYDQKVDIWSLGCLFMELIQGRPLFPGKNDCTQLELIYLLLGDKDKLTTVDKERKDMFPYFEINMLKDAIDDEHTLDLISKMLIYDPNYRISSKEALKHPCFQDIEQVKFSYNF
L-lactate dehydrogenase (Plasmodium falciparum (isolate CDC / Honduras)), sequence (Q27743 whole entry, looked up): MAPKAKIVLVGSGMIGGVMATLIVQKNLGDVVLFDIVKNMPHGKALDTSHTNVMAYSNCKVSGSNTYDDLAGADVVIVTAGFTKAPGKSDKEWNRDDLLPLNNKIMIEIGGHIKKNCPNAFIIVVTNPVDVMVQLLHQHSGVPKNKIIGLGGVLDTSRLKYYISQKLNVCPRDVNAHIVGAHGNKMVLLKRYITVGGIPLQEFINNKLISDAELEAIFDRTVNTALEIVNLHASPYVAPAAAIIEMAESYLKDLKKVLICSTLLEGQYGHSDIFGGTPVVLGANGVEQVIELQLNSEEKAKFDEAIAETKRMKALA

As to `CC1CCC2(CC1)N=C(N)N=C(N)N2OCCCCCCCCO` (stereo not given), the growth inhibition in test [1] was 87% (active); in test [4], 96% (active). For the same compound, the inhibition in test [2] is 2%; in test [3], -4%. Besides, the result in test [5], in test [6], in test [7] and in test [8] was inactive.
With `OCc1ccc(-c2cncc(Nc3cccc(Cl)c3)c2)cc1`, the growth inhibition in test [1] is 100% (active); in test [4] it was 95% (active). Further, the values for the inhibition in test [2] and in test [3] were 4% and -3%, respectively. Besides, the result in test [5], in test [6], in test [7] and in test [8] was inactive.
In the case of `CN1CCN(c2cc(NC(=O)c3ccc(-c4ccc(C#N)cc4)cc3)ccc2Cl)CC1`, the growth inhibition is 94% (active) in test [1] and 101% (active) in test [4]. Moreover, the inhibition is 29% in test [2] and -5% in test [3]. Also, the result in test [5], in test [6], in test [7] and in test [8] was inactive.
Regarding `COc1ccc(C(=O)N2CCC3(CC2)C(=O)N(CC(=O)NCC2CCCCC2)CN3c2ccccc2)cc1`, the values for the growth inhibition in test [1] and in test [4] were 99% (active) and 100% (active), respectively. Further, the results for the inhibition in test [2] and in test [3] were 18% and 3%, respectively. For the same compound, the outcome in test [5], in test [6], in test [7] and in test [8] was inactive.
For `CCCN(CCC)C(=O)c1cc(C(=O)N[C@@H](Cc2ccccc2)[C@H](O)CNC(C)(C)c2cccc(C(F)(F)F)c2)cc(N2CCCCS2(=O)=O)c1`, the growth inhibition in test [1] is 98% (active); in test [4] it was 99% (active). In addition, the inhibition in test [2] was 19%; in test [3], -4%. For the same compound, the result in test [5], in test [6], in test [7] and in test [8] was inactive.
For `O=C(/C=C/c1ccc(Cl)c(Cl)c1)N1CCC(CCN2CCC(c3c[nH]c4ccccc34)CC2)CC1`, the growth inhibition in test [1] is 44%; in test [4], 100% (active). The inhibition in test [2] was 56% (active); in test [3], -3%. The outcome in test [5], in test [6], in test [7] and in test [8] was inactive.
For `CCNc1cc(C(=O)N[C@@H](Cc2ccccc2)[C@H](O)CNC2CCCCC2)cc(N2CCCCS2(=O)=O)c1`, the growth inhibition is 98% (active) in test [1] and 99% (active) in test [4]. Besides, the results for the inhibition in test [2] and in test [3] were 11% and -4%, respectively. Besides, the result in test [5], in test [6], in test [7] and in test [8] was inactive.
As for `CCc1cn2c3c(cc(C(=O)N[C@@H](Cc4ccccc4)[C@H](O)CNC4CCCCC4)cc13)N(C)S(=O)(=O)C2`, the growth inhibition in test [1] and in test [4] was 99% (active) each time. Moreover, the inhibition in test [2] is 20%; in test [3] it was 0%. The outcome in test [5], in test [6], in test [7] and in test [8] was inactive.
In the case of `O=C(Nc1ccc(OC2CCN(Cc3ccccc3)CC2)c(Cl)c1)c1ccc(F)cc1`, the growth inhibition in test [1] was 92% (active); in test [4], 94% (active). In addition, the values for the inhibition in test [2] and in test [3] were 30% and 9%, respectively. Moreover, the outcome in test [5], in test [6], in test [7] and in test [8] was inactive.
As to `c1ccc(CN2CCc3cc4nccc(N5CCNCC5)c4cc32)cc1`, the results for the growth inhibition in test [1] and in test [4] were 99% (active) and 100% (active), respectively. The values for the inhibition in test [2] and in test [3] were 9% and -4%, respectively. Also, the result in test [5], in test [6], in test [7] and in test [8] was inactive.
As for `COc1ccc(C2(CNCC(O)c3cccc([N+](=O)[O-])c3)CCCCC2)cc1OC` (stereo not given), the growth inhibition in test [1] was 85% (active); in test [4], 95% (active). In addition, the inhibition is -2% in test [2] and 3% in test [3]. In addition, the result in test [5], in test [6], in test [7] and in test [8] was inactive.
For the compound `Cc1ccc(F)cc1-c1cc(N2CCCN(C(=O)c3ccc(Br)o3)CC2)ncn1`, the growth inhibition in test [1] is 91% (active); in test [4], 94% (active). In addition, the inhibition in test [2] and in test [3] was 0% in each case. In addition, the result in test [5], in test [6], in test [7] and in test [8] was inactive.
With `Cc1cc(NC(=O)CCN2CCN(c3cccc(Cl)c3Cl)CC2)ccc1N1CCN(C(C)C)CC1`, the growth inhibition was 8% in test [1] and 99% (active) in test [4]. The inhibition was 82% (active) in test [2] and 7% in test [3]. In addition, the result in test [5], in test [6], in test [7] and in test [8] was inactive.
Turning to `Cc1noc(C)c1-c1cccc(C(=O)NC2CCN(CCNC(=O)C(c3ccccc3)c3ccccc3)CC2)c1`, the growth inhibition was 74% (active) in test [1] and 85% (active) in test [4]. Also, the results for the inhibition in test [2] and in test [3] were 27% and 5%, respectively. For the same compound, the outcome in test [5], in test [6], in test [7] and in test [8] was inactive.
As to `O=C(NCc1cccc(C(F)(F)F)c1)C(c1cc2ccccc2o1)N1CCN(C(c2ccccc2)c2ccccc2)CC1` (stereo not given), the growth inhibition is 80% (active) in test [1] and 91% (active) in test [4]. The inhibition in test [2] was -4%; in test [3], 0%. The outcome in test [5], in test [6], in test [7] and in test [8] was inactive.
`Cc1cc(NCCCN2CCCC2=O)n2c(nc3ccccc32)c1C#N`: the results for the growth inhibition in test [1] and in test [4] were 48% and 93% (active), respectively. Further, the figures for the inhibition in test [2] and in test [3] were 4% and -1%, respectively. Moreover, the result in test [5], in test [6], in test [7] and in test [8] was inactive.
For the compound `CN(Cc1cccc(O)c1)C1CCN(c2cc(NC(=O)c3cccc(F)c3)ccn2)CC1`, the growth inhibition in test [1] is 37%; in test [4], 98% (active). Besides, the inhibition in test [2] was -2%; in test [3], 0%. Further, the result in test [5], in test [6], in test [7] and in test [8] was inactive.
Regarding `Nc1nc(N)c2c(n1)CCC(c1ccccc1)C2` (stereo not given), the growth inhibition is -1% in test [1] and 93% (active) in test [4]. For the same compound, the inhibition in test [2] was 55% (active); in test [3] it was 1%. Further, the result in test [5], in test [6], in test [7] and in test [8] was inactive.
As to `Cc1cccc2[nH]c(-c3cccc(-c4cccc(CN5CCN(c6ccc(C#N)cn6)CC5)c4)c3)nc12`, the results for the growth inhibition in test [1] and in test [4] were 34% and 94% (active), respectively. In addition, the figures for the inhibition in test [2] and in test [3] were 11% and -5%, respectively. In addition, the outcome in test [5], in test [6], in test [7] and in test [8] was inactive.
As for `CC1(C(=O)Nc2ccc([N+](=O)[O-])cc2O)CC2c3ccccc3C1c1ccccc12` (stereo not given), the figures for the growth inhibition in test [1] and in test [4] were 16% and 98% (active), respectively. The inhibition is 37% in test [2] and 3% in test [3]. Moreover, the outcome in test [5], in test [6], in test [7] and in test [8] was inactive.

The values are drawn from PubChem BioAssay.
